Most compounds without a hit are left out; they make up all but 0.67% or so of the library.
Sa RN4220 lethal: kills Staphylococcus aureus RN4220. S. aureus RN4220 growth, OD600, 16 h. inhibition, % (test concentration not listed). 0.33% of 330,000 active. AID 1259311; in the data active means inhibition above about 85%;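 further: plate controls were untreated cells for no effect and reference antibiotic for full effect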
Sa ugtP lethal: compounds lethal to S. aureus RN4220 ugtP deletion mutant. AID 1259309. 0.54% of 330,000 active. OD600 growth, 16 h. growth inhibition, % (no concentration beside the values); in the data active means growth inhibition above about 68%;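 further: plate controls were untreated wells for no effect and antibiotic for full effect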
Vc quorum ag: quorum light induction in luxS cqsA deficient V. cholerae; AID 588436; activation, % at 18.7 µM; V. cholerae BH1578 lux reporter, luminescence, 6 h; 0.16% of 350,000 active; in the data active means activation mostly above about 9.7%, no sharp cut-off
TcdB inh: TcdB glycohydrolase inhibition | TcdB glycohydrolase enzymatic assay, plate reader | inhibition, % at 9.99 µM | 0.24% of 350,000 active; in the data active means inhibition above about 10%
Numbers without * were called inactive; i = inactive; x = not tested or not shown; ! = repeats disagree.

SMILES	Sa RN4220 lethal	Sa ugtP lethal	Vc quorum ag	TcdB inh
CN(C)C1C(=O)C(C(N)=O)=C(O)C2(O)C(=O)C3=C(O)c4c(O)cccc4C(C)(O)C3C(O)C12 (stereo not given)	100.4*	100.0*	-0.7	-6.6
COc1cc(Cc2cnc(N)nc2N)cc(OC)c1OC	98.4*	99.8*	i	0.9
O=C(O)c1ccc(NN=Cc2ccc(F)c(F)c2)cc1	0.6	12.5	x	x
O=C(COC(=O)c1ccc(O)cc1)NC1CCCCCCC1	x	x	i	0.8
CN(C)C1C(=O)C(C(N)=O)=C(O)[C@@]2(O)C(=O)C3=C(O)c4c(O)ccc(Cl)c4C(O)C3CC12 (stereo not given in full)	100.2*	99.3*	x	x
Cc1ccc(OC(=O)CCN2C(=O)c3ccccc3C2=O)cc1C	5.2	89.6*	i	0.8
Cc1cccc(C(=O)CC(=O)c2cc(Cl)ccc2O)c1	99.9*	100.3*	-1.9	x
CCN(CC)C(=O)c1[nH]cnc1C(=O)NC(Cc1ccccc1)C(=O)OCc1ccccc1 (stereo not given)	7.7	3.8	x	x
Cc1cc2c(cc1S(=O)(=O)N(C)c1ccccc1)NC(=O)CO2	-1.0	-4.3	-0.1	20.8*
COc1ccc(C=NNC(=O)c2nc(Cl)c(Cl)c(N)c2Cl)cc1COc1ccc(F)cc1F	-5.4	-6.7	x	x
O=C(CC(=O)c1cc(Cl)ccc1O)c1ccccc1	100.1*	100.3*	-2.8	0.7
O=C(NC1CCCCC1)C(=NO)c1ccccn1	2.8	4.2	x	x
O=C(O)C1CCCCC1C(=O)Nc1ncc([N+](=O)[O-])s1 (stereo not given)	17.7	7.5	x	x
c1ccc(C[n+]2c(-c3ccccc3)csc2Nc2ccccc2)cc1	-9.7	85.2*	-0.2	0.1
Cc1ccc(-n2c(=S)sc3c(=O)n(-c4ccc(F)cc4)c(SCC(=O)O)nc32)cc1C	4.0	12.1	-0.6	8.1
Cc1cc(/C=c2\sc3nc4ccccc4n3c2=O)c(C)n1-c1ccc(C(=O)O)cc1	x	x	-5.6	1.3
CN1CCN(Cc2nc3ccccc3n2C)CC1CCO (stereo not given)	-0.7	-0.7	i	-0.8
N#CCc1ccc(NC(=O)/C=C/c2ccc([N+](=O)[O-])o2)cc1	100.7*	100.4*	-0.5	x
O=C1C=C(c2ccc(C(=O)O)c(Cl)c2)CC(c2ccc3c(c2)OCO3)C1 (stereo not given)	9.0	5.1	x	x
CC1CC2C3CCC4=CC(=O)C=C[C@]4(C)[C@@]3(Cl)C(O)C[C@]2(C)[C@@]1(O)C(=O)CO (stereo not given in full)	4.5	-6.8	x	x
Cc1ccc(S(=O)(=O)N2[C@@H](c3ccc(C(C)(C)C)cc3)C(C(=O)O)=CC[C@H]2c2ccc(Cl)c(Cl)c2)cc1	99.7*	94.5*	-0.6	-0.3
CCOC(=O)C(C)NS(=O)(=O)N(Cc1ccccc1)C(C(=O)OC)C(C)C (stereo not given)	10.6	1.3	x	x
Cc1cc(C=C2C(=O)c3ccccc3C2=O)c(C)n1-c1ccc(C(=O)O)cc1	19.2	13.7	i	26.7*
Cc1ccc(CCNC(=O)C2CCCN(S(=O)(=O)c3c(C)noc3C=CN(C)C)C2)cc1 (stereo not given)	5.6	-6.7	x	x
CC(=O)Nc1nonc1NC(=O)c1ccc(F)cc1	3.8	12.1	x	x
SMILES	Sa RN4220 lethal	Sa ugtP lethal	Vc quorum ag	TcdB inh
CN(C)C1C(=O)C(C(N)=O)=C(O)[C@@]2(O)C(=O)C3=C(O)c4c(O)cccc4[C@@](C)(O)C3C(O)C12 (stereo not given in full)	99.9*	99.2*	x	x
CC(=O)Oc1ccc(-c2cccc(C(=O)O)c2)cc1	4.4	7.8	i	x
CCOC(=O)C1C2COc3ccc(Br)cc3C2N2C(=O)N(c3ccc(C(F)(F)F)cc3)C(=O)[C@]12C (stereo not given in full)	-10.2	0.6	x	x
O=C(O)C(Cc1ccccc1)NC(=O)C(c1ccccc1)(c1ccccc1)c1ccccc1 (stereo not given)	30.0	25.3	x	x
CCc1ccc(Nc2n[n+](-c3ccccc3)c(-c3c(Cl)cccc3Cl)s2)cc1	100.0*	100.1*	-0.4	1.1
COC(=O)NN=Cc1cccc(OC(=O)c2cccs2)c1	4.2	-0.2	x	x
CC(OC(=O)[C@@H](NC(=O)OCc1ccccc1)C(C)C)C(=O)Nc1ccc(N2CCOCC2)cc1 (stereo not given in full)	-2.6	0.2	i	10.8*
CCc1ccccc1NC(=O)CN1CCN(CC(=O)NCc2ccc(Cl)cc2)CC1	10.8	4.4	-0.9	13.6*
COc1ccc(-n2nnnc2SC(C)C(=O)NCC(=O)Nc2ccc(F)c(F)c2F)cc1 (stereo not given)	-3.0	-12.6	0.4	x
c1cc2c(cc1C1CCCCC1)c1c3n2CCCNC3CCC1 (stereo not given)	88.6*	87.1*	i	x
c1ccc(-c2nnc(SCC3CCCO3)nc2-c2ccccc2)cc1 (stereo not given)	0.2	9.2	-0.7	1.0
CC(NC(=O)c1nc[nH]c1C(=O)NC(Cc1ccccc1)C(=O)OC(C)(C)C)C(=O)OC(C)(C)C (stereo not given)	5.4	-17.6	x	x
Cc1ccc(O)c(C(=O)CC(=O)c2ccc(Cl)cc2)c1	99.7*	101.0*	i	1.5
CCNC(=S)N(Cc1ccc2c(c1)OCO2)C1CC(=O)N(c2ccc(OC)cc2)C1=O (stereo not given)	5.4	-4.4	50.0*	x
Nc1c(Cl)ncnc1NCc1cccnc1	2.2	16.2	-0.5	1.5
Cn1cccc1C=NNC(=O)C1COc2ccccc2O1 (stereo not given)	-0.3	-0.2	x	x
O=C(NN=Cc1cn[nH]c1-c1ccccc1)c1cccnc1	2.9	-1.6	x	x
Cc1ccc(O)c(C(=O)CC(=O)c2cccc(F)c2)c1	77.9	99.9*	15.1	x
[O-]c1ccccc1-[n+]1c(-c2ccccc2)cc(-c2ccccc2)cc1-c1ccccc1	100.6*	100.1*	i	-0.5
COc1ccc(S(=O)(=O)N(C)CC2Oc3ccc(NS(C)(=O)=O)cc3C(=O)N(C(C)CO)CC2C)cc1 (stereo not given)	4.2	0.5	x	x
COCC#Cc1ccc2c(c1)O[C@@H](CN(C)C(=O)CC1CC1)[C@H](C)CN([C@@H](C)CO)S2(=O)=O	x	x	x	12.7*
CCOc1ccc2ccccc2c1/C=N/NC(=O)c1ccncc1	x	x	i	10.9*
O=C(CN1CCN(Cc2ccccc2)CC1)NCc1ccc(Cl)cc1	5.4	11.3	i	0.3
CN(C)S(=O)(=O)n1cnc(C2C3C(=O)OCC3C[C@@]23N=CN(Cc2ccccc2)C3=O)c1 (stereo not given in full)	5.2	-6.1	x	x
CC(=NNC(=O)c1ccc(C)s1)c1cccc(NC(=O)c2ccoc2C)c1	-1.3	19.3	x	x
SMILES	Sa RN4220 lethal	Sa ugtP lethal	Vc quorum ag	TcdB inh
Cc1ccc2c(c1)sc(-c1ccc(N(C)C)cc1)[n+]2C	99.9*	100.7*	-0.4	2.4
O=C(Cc1ccccc1)NC(Cc1ccccc1)C(=O)O (stereo not given)	5.6	-6.3	x	x
O=C(NN=C1C(=O)c2cccc3cccc1c23)c1ccc(Cl)cc1	97.1*	91.5*	x	x
COc1cccc(OCCSc2nnc3sc4ccccc4n23)c1	29.6	18.8	-16.7	x
COc1ccc(C(=O)N2CCCN(C)CC2)cc1S(=O)(=O)N1CCCc2ccccc21	3.3	1.9	6.7	x
CC(=O)c1ccc(NC(=O)CNc2cc(S(=O)(=O)N3CCOCC3)ccc2N2CCCC2)cc1	0.0	6.0	i	1.2
O=C(NN=Cc1c(F)cccc1Cl)C(=O)N1CCCCCC1	19.1	-6.7	x	x

Screening results (PubChem BioAssay)
